Laboratory results: the supplement of paper PMC6555819

What was measured:
Assay in all cases: PBM binding z-score (relative to random genomic background probes); higher = stronger binding; sequences stand for … in GC…GCGATTGACAGCGTAGAATGAAGG
[1] = test system: FXR:RXRa (NR concentration 270 nM, RXRa partner concentration 90 nM)
Summary of the method: (§1)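 Custom Agilent 4×180K protein-binding microarrays carried double-stranded probes, each with a 34-nt variable region. These regions held direct-repeat seeds, single-nucleotide variants, half-site ablations and random human genomic background sequences. Ligand-free nuclear receptor dimers were incubated on the arrays for 1 h, antibodies against each partner (one per run) detected binding, and scanned fluorescence was regression-normalized. Binding z-scores take the random background probes as reference.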

[2] = test system: LXRa:RXRa (NR concentration 270 nM, RXRa partner concentration 90 nM)
Summary of the method: as §1

[3] = test system: LXRa homodimer (NR concentration 270 nM)
Summary of the method: as §1

[4] = test system: LXRb:RXRa (NR concentration 270 nM, RXRa partner concentration 90 nM)
Summary of the method: as §1

[5] = test system: LXRb homodimer (NR concentration 270 nM)
Summary of the method: as §1

[6] = test system: PPARa:RXRa (NR concentration 270 nM, RXRa partner concentration 90 nM)
Summary of the method: as §1

[7] = test system: PPARg:RXRa (NR concentration 180 nM, RXRa partner concentration 90 nM)
Summary of the method: as §1

[8] = test system: PPARg:RXRa 270nM:90nM, anti-RXR (NR concentration 270 nM, RXRa partner concentration 90 nM)
Summary of the method: as §1

[9] = test system: PPARg:RXRa 30nM:10nM, anti-RXR (NR concentration 30 nM, RXRa partner concentration 10 nM)
Summary of the method: as §1

[10] = test system: PPARg:RXRa 90nM:30nM, anti-RXR (NR concentration 90 nM, RXRa partner concentration 30 nM)
Summary of the method: as §1

Sequence	PBM binding z-score [1]	PBM binding z-score [2]	PBM binding z-score [3]	PBM binding z-score [4]	PBM binding z-score [5]	PBM binding z-score [6]	PBM binding z-score [7]	PBM binding z-score [8]	PBM binding z-score [9]	PBM binding z-score [10]
CGTCCAAGGGCAAGGTCAGTGAAAGAGACTCGAA	1.95	1.58	-0.119	1.22	-0.836	2.75	0.977	1.31	-0.324	0.436
CATAGCAGGCCAGGGTCACTCAAGCATTTCGCTT	2.42	1.71	-0.165	2.2	0.0433	3.42	1.88	2.27	0.29	1.54
CCAGACAGATGAAAGGTAACTCAGTCTGGTACGC	-0.273	0.0444	-0.381	0.156	-0.167	0.579	0.879	1.21	0.636	0.829
CCGAGTAGGTTATGGGGCCTTCAGGCAACGGTGA	0.0359	0.107	-0.191	0.353	-0.362	1.33	1.43	2.56	0.26	1.58
TCTTTTAGTTGAAGGGCAACCGACGAGTCCGTTT	0.645	1.13	0.171	1	1.62	1.16	-0.118	2.13	3.65	2.71
GGAACTAGGGCAAGTTGATAGCAGAGTTTGATGG	0.0855	0.0269	0.0494	-0.0975	-0.374	2.15	3.63	3.21	1.12	2.57
CCTAATTGGTCAAGGTCACACACGCTATAGGTAC	4.21	4.15	2.33	4.22	1.18	4.36	3.13	3.45	1.13	2.69
CCTAGTTGGTAAAGGTCACACACGCTATAGGTAC	6.25	5.71	4.56	5.64	2.13	5.93	5.47	6.3	4	5.63
ATCTCTAGGTAAAGCTCAGTGAAAGATCGATAGA	0.281	0.0459	-0.107	-0.256	0.358	0.297	0.103	0.333	0.3	0.095
TGAATGTGGTTAAAGATCAGGGAACGTGGCGTCG	-0.133	-0.264	0.0303	-0.186	0.696	0.692	1.33	2.69	1.45	2.47
ATCTCTAGCTAAAGTTCAGTGAAAGATCGATAGA	0.485	1.83	1.89	1.01	0.585	1.74	1.63	3.25	1.53	2.85
TTACCAAGGTGAGCGGAGGTCGTTGATCCAACTC	1.38	1.36	-0.4	0.829	-1.16	1.81	0.414	1.19	0.0694	0.605
